Pf Dd2 growth – blocks in vitro growth of P. falciparum Dd2; P. falciparum Dd2 growth, SYBR Green, 72 h; Potency, µM (titrated, usually from 28.9 µM), inactives show top-dose activity, negative = inhibition, hits mostly inhibitors; 120,000 compounds, 4.3% hits; active = well fitted inhibition curve with a large enough effect;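 also: plate controls were DMSO vehicle for no effect and reference drug for full effect; nearly all actives have a fitted effect of over 65% in size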
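Readout: SYBR Green fluorescence, 485 nm excitation, 535 nm emission, after ~16 h lysis at 37C. Before that, Dd2-infected red cells (2.5% hematocrit) grew 72 h with compound, 29 uM top final concentration.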
Active calls of the source: *; i = inactive; [ ] = dose if it differs, or a comment. The sample as a whole holds a higher share of hits than the screen did. Potency is read from the fitted curve at half-maximal effect.

SMILES	Pf Dd2 growth
Cc1ccc(NC(=O)CCCn2nc(C)c3c(C)n(-c4ccccc4)nc3c2=O)cc1Cl	14%
CNC(=O)C(C)(C)N1CCC[C@H]1C(=O)N1CCC[C@@H]1COC	23%[44.1 µM]
CCCN(CC1CCOC1)C(=O)Nc1cccc(Cl)c1F (configuration not stated)	49%[5.79 µM]
COc1ccc(CN2C(=O)CO[C@H]3CN(Cc4ccccc4Cl)C[C@H]32)cc1	i
O=C(Nc1ccc2ncnc(N3CCCCC3)c2c1)c1cc(F)cc(F)c1	-20%
CCc1nc2c(NS(=O)(=O)c3cccnc3)cccn2n1	-8%
CN1c2cccnc2CN(Cc2ccco2)CC[C@H]1CO	-15%[44.1 µM]
O=C(O)c1ccc(-c2cccnc2)cc1	1%[44.1 µM]
COc1ccc(C(=O)c2cnc3ccc(C)cc3c2S(=O)(=O)c2ccccc2)cc1	11µM*
CC[C@H](C)[C@H](N)C(=O)N1CCC2(CCC(=O)N(Cc3ccccc3)C2)CC1	-7%
O=C1CC2CCN(Cc3ccc(F)cc3)CC2CCN1 (configuration not stated)	4%[44.1 µM]
COc1ccc(C[C@H](NC(=O)C2=C[C@@H](NC(=O)c3cc(OC)ccc3Br)[C@@H](O)[C@H](O)C2)C(N)=O)cc1	6%
CCc1c(CN2CCN(c3ccccc3F)CC2)csc1C	-1%
O=C(O)Cn1ccc2cc(OCCc3cccc(-c4cccc(F)c4)c3)cnc21	i
Cc1nccn1CC(=O)N1C[C@@H](COCC2CC2)[C@H](c2ccccn2)C1	-6%
CCc1ccc(C2=CC(c3c(F)cccc3Cl)n3c(nc4ccccc43)N2)cc1 (configuration not stated)	24%
COc1ccc(CN2CC3(C2)C(=O)N(Cc2ccc(C)o2)C(=O)[C@@H]2C[C@@H](O)CN23)c2ccccc12	10µM*
O=C(c1ccccc1)N1CCC2(CC1)N=C(c1cccc(Br)c1)NO2	i
COc1ccc(NC(=O)[C@@H]2C[C@@H](c3ccc(F)cc3)N(Cc3ccccc3)C2)cc1OC	10µM*
COCCCNc1nc2c(S(=O)(=O)c3ccccc3)nnn2c2ccccc12	1%
CCCCN(C)C(=O)Cn1ccn2nc(-c3ccc(F)cc3)c(CO)c2c1=O	-9%
CCCNC(=O)N[C@@H]1C[C@H](COc2ccc(S(C)(=O)=O)cc2)[C@@H](O)[C@H]1O	1%[44.1 µM]
Cc1ccc(Cn2c(=O)n(Cc3ccco3)c(=O)c3sc4ccccc4c32)cc1	42%
O=C(c1cncc(F)c1)N1CCOCC2(CN(Cc3cc(F)cc(F)c3)C2)C1	-13%[44.1 µM]
COc1ccc(NC(=O)O[C@@H]2CO[C@H]3[C@@H]2OC[C@@H]3NC(=O)COc2ccccc2)cc1	i
SMILES	Pf Dd2 growth
COc1ccccc1C(=O)N1CCC2(C1)C(=NC1CCCC1)NC(=O)N2c1cc(F)cc(F)c1 (configuration not stated)	-6%
CCc1cc2c(-c3ccccc3)cc(=O)oc2c2c1OCN(Cc1ccc(F)cc1)C2	3.5µM*
CCCN(C)c1nccnc1OC1CCN(C(=O)c2ccc(F)cc2)C1 (configuration not stated)	10µM*
COc1ccc(-c2nc(C)nc3c2CCN(CC2CCCCC2)CC3)cc1	i
O=C(C1CCCC1)N1CC2(CCCCN2CC2CC2)Cc2ccccc21 (configuration not stated)	-17%
CCOc1ccccc1NC(=O)c1cc(S(=O)(=O)NC2CCCC2)ccc1F	i
O=C(O)C1=NOC2CN(CC3CC3)CC12 (configuration not stated)	28%[44.1 µM]
COc1ccc(N2CC(C(=O)NC(C)C)NC2=O)cc1 (configuration not stated)	-12%[44.1 µM]
Cc1c(C(=O)Nc2ccc(F)c(C(F)(F)F)c2)sc2nc(-c3ccccc3)cn12	11µM*
Cc1cc2c(n1-c1ccc(C(=O)NCC(C)c3ccccc3)cc1)CCCC2 (configuration not stated)	10µM*
OCCNc1ncnc2ccc(-c3cccc(O)c3)cc12	8.9µM*
CN(CCO)CC1(O)CCCN(Cc2cccc(F)c2F)C1=O (configuration not stated)	i
Cc1ccc(-c2cc3c(ccn3C(C)C)c(C(=O)NCc3c(C)cc(C)[nH]c3=O)n2)cn1	7.1µM*
Cc1ccc(-c2nc3ccc(Cl)cn3c2Nc2ccc3c(c2)OCCO3)s1	33%
CC(C)C(=O)Nc1ccc(C2(C(=O)N3CCN(c4ccccc4)CC3)CCCCC2)cc1	7.9µM*
